Inconclusive results are not listed. Calls of active or inactive are those of the source. The call rests on the fitted dose curve; in most records, active means well fitted cell-killing curve with a large enough effect; inconclusive means small, poorly fitted or top-dose-only effect, or effect the other way; inactive means flat fitted curve, though single readings scatter.
What was measured:
Test in all cases: Primary qHTS to identify gynecologic anti-cancer compounds using libraries of approved drugs and bioactive compounds (AID 1345084); further: nearly all actives have a fitted effect of over 55% in size
Conditions in all cases: Gynecologic cancer cell panel viability, ATPlite luminescence, 48 h; series mostly up to 57.5 µM
[1] = test system: PA-1
Summary of the method: (§1)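 Measured: luminescence after ATPlite addition (15 min, RT). Exposure: 48 h, 37 C, 5% CO2.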

[2] = test system: SKOV3
Summary of the method: as §1

[3] = test system: Tov-21-G
Summary of the method: as §1
Potency means the concentration at half of the fitted maximal effect.

SMILES	Potency [1]	Potency [2]	Potency [3]
NC(=O)c1cccc(-c2cc(OC(=O)NC3CCCCC3)ccc2O)c1	inactive	inactive	–
Oc1ccc(CNc2ccccc2F)c2cccnc12	17.8 µM (active)	–	–
CCOCc1cc(OC)c(-c2ccc(C[C@H](NC(=O)c3c(F)cccc3F)C(=O)O)cc2)c(OC)c1	inactive	inactive	inactive
COc1cc2nc(N3CCCC3)nc(NCCCCCN3CCCC3)c2cc1OC	6.31 µM (active)	12.6 µM (active)	–
C[C@@H]1COCCN1c1cc(C2(S(C)(=O)=O)CC2)nc(-c2cccc3[nH]ccc23)n1	11.2 µM (active)	3.16 µM (active)	1.78 µM (active)
CC(C)c1cccc2c(-c3ccccc3)cc(-c3ccc(-c4ccc(C(=O)O)cc4)[nH]3)nc12	inactive	inactive	–
Cc1ccc(S(=O)(=O)n2ccc(-c3c(-c4ccc(Cl)cc4)noc3C)n2)cc1	inactive	–	–
CCNC(=O)Nc1ccc(-c2nc3c(c(N4CCOC[C@@H]4C)n2)CCN(c2ncccn2)C3)cc1	1.12 µM (active)	–	–
CN1CCN(Cc2ccc(-c3cnc4[nH]cc(-c5ccc6[nH]ccc6c5)c4c3)cc2)CC1	12.6 µM (active)	14.1 µM (active)	20 µM (active)
CC(C)c1nc(-c2ccc(NC(=O)Nc3cccc(C(F)(F)F)c3)c3ccccc23)c2c(N)nccn12	12.6 µM (active)	28.2 µM (active)	–
Nc1ccc(/C=C/C(=O)NCc2cc3cc(-c4ccc(C(=O)N5CCC(F)(F)CC5)cc4)cc(-c4ccc(F)cc4)c3o2)cn1	1.41 µM (active)	1.78 µM (active)	3.16 µM (active)
NC(=O)[C@H]1CCS[C@@H]2C[C@]3(CCCN3C(=O)Cc3ccc(NC(=O)COc4ccc(Cl)cc4Cl)cc3)C(=O)N12	15.8 µM (active)	–	–
CO[C@@H](C)Cn1c(=O)n(C)c2cnc3ccc(-c4cncc(C(C)(C)O)c4)cc3c21	0.891 µM (active)	–	–
CC(Oc1cc(-n2cnc3ccc(CN4CCN(C)CC4)cc32)sc1C(N)=O)c1ccccc1C(F)(F)F (configuration not stated)	11.2 µM (active)	–	–
CNCc1ccc(-c2cc(-c3nc(-c4ccc(S(=O)(=O)C(C)C)cc4)cnc3N)on2)cc1	11.2 µM (active)	3.16 µM (active)	1.58 µM (active)
CCC1C(=O)OC23C=C[C@@H]4C(C(=O)O)=CO[C@H](O[C@@H]12)[C@@H]43 (some centres not stated)	inactive	inactive	–

SMILES	Potency [1]	Potency [2]	Potency [3]
C[C@@H](Oc1cc(-n2cnc3ccc(OC4CCN(C)CC4)cc32)sc1C(N)=O)c1ccccc1C(F)(F)F	0.316 µM (active)	–	–
Cc1cc(C)c(Nc2ccnc(Nc3ccc(C#N)cc3)n2)c(C)c1	inactive	–	–
CC(C)(C#N)c1ccc(N2C(=O)OCc3cnc4ccc(-c5cnc6ccccc6c5)cc4c32)cc1	12.6 µM (active)	2.82 µM (active)	10 µM (active)
CC(O)/C=C/C1(O)C2(C)COC1(C)CC(O)C2 (configuration not stated)	inactive	–	–
O=C(c1ccc(/C=C/c2n[nH]c3ccccc23)cc1)N1CCNCC1	8.91 µM (active)	–	–
O=C(Nc1nc2ccccc2n1CCc1ccccc1)c1ccccc1	31.6 µM (active)	–	–
COc1cc(-c2ncn(/C=C\C(=O)OC(C)C)n2)cc(C(F)(F)F)c1	0.562 µM (active)	–	–
O=S(=O)(NCC1CC1)c1ccc(Nc2nccc(N3CCCc4cc(O)ccc43)n2)cc1	10 µM (active)	–	–
CN(C)c1nc(NC2CCC(NC(=O)c3ccc(F)c(F)c3)CC2)nc2ccccc12 (configuration not stated)	14.1 µM (active)	–	–
COc1ncc2cc(C(=O)Nc3cc(C(=O)NCc4cccc(Cl)c4)ccc3Cl)c(=O)[nH]c2n1	inactive	inactive	–
COC(=O)N1CCC(n2ncc3c(N4CCOCC4)nc(-c4ccc(NC(=O)Nc5ccc(CO)cc5)cc4)nc32)CC1	2.51 µM (active)	0.282 µM (active)	–
COc1cc(Br)c(Nc2nc(-c3c(C)nc4ncccn34)cs2)c(Br)c1	4.47 µM (active)	8.91 µM (active)	10 µM (active)
CC1COC(Nc2ccc3ncnc(Nc4ccc(OCc5nccs5)c(Cl)c4)c3c2)=N1 (configuration not stated)	inactive	15.8 µM (active)	–
C=CC(=O)Nc1cc(Nc2nccc(-c3c[nH]c4ccccc34)n2)c(OC)cc1N(C)CCN(C)C	4.47 µM (active)	–	–
CNC(=O)c1cccc(-c2ccc3c(N4CCOC[C@@H]4C)nc(N4CCOC[C@@H]4C)nc3n2)c1	1.58 µM (active)	1.58 µM (active)	1.41 µM (active)
CCOC(=O)Nc1cc(-c2ccc(C)c(NS(C)(=O)=O)c2)nn2c(C)nnc12	31.6 µM (active)	7.08 µM (active)	–
